Experimental data reported in PubChem BioAssay.
Calls of active or inactive are those of the source.

Key:
[1] = target: Albumin (Bos taurus) (UniProt P02769); assay: bovine serum albumin binders on microarray, profiling panel, artefact control for SMM control protein annotation, biochemical, small-molecule microarray, Alexa647 label, 635/667 nm fluorescence (AID 1118); conditions: BSA-A647 binding, fluorescence 635 nm, higher = more signal;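 also: score merges 667 nm emission intensity and signal-to-noise per printed compound spot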
Chain of Albumin (Bos taurus) (P02769 whole entry, looked up): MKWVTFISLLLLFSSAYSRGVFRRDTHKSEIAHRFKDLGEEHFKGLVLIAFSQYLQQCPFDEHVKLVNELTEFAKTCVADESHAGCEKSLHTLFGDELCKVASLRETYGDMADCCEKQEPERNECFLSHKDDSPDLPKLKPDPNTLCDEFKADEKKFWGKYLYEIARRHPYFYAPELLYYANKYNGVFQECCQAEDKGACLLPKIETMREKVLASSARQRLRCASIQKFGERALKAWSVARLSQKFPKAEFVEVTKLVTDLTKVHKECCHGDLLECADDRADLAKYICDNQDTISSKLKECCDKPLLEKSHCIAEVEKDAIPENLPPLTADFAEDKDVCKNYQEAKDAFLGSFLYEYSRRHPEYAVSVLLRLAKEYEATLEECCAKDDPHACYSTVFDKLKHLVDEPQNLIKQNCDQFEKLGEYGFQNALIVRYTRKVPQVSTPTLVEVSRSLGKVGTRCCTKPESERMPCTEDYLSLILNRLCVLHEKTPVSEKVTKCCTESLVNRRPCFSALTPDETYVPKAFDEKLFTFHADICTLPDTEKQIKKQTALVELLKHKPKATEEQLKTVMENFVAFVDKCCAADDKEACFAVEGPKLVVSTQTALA

[2] = small-molecule microarray binders of probe aXIP, primary screen, biochemical, NeuroSMM set, 635/667 nm fluorescence (AID 1119); conditions: higher = more signal, called active from +8 up or from −8 down;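 also: probe is the protein aXip251-270 applied at 1 µg/mL to compound-printed slides; binding of probe to printed compounds measured as 667 nm fluorescence plus signal to noise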
[3] = small-molecule binders of probe aNOTCH3, primary screen, biochemical, small-molecule microarray, 635/667 nm fluorescence (AID 1120); conditions: higher = more signal;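 also: probe is a biotin-tagged antibody raised against NOTCH3 rather than NOTCH3 protein; score merges spot fluorescence near 667 nm with spot signal to noise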
[4] = small-molecule binders of probe aNOTCH2, primary screen, biochemical, small-molecule microarray, 635/667 nm fluorescence (AID 1121); conditions: higher = more signal;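 also: score merges feature fluorescence read at 667 nm with its signal to noise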
[5] = target: Carbonic anhydrase 2 (Homo sapiens) (UniProt P00918); assay: CAII small-molecule binders, profiling panel, biochemical, small-molecule microarray, Alexa647-labelled CAII (AID 1122); conditions: CAII-A647 binding fluorescence, higher = more signal
[6] = COS7 lysate on small-molecule microarray, probe aHis, 635 nm (AID 1123); conditions: COS7 cell lysate, fluorescence, higher = more signal;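 also: z-score combines 667nm fluorescence intensity with signal-to-noise per printed compound spot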
[7] = compound binding in COS7 lysate, probe aLAP1, primary screen, cell lysate, small-molecule microarray (AID 1124); conditions: probe aLAP1, fluorescence, higher = more signal;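 also: lysate comes from COS7 cells expressing LAP1 and is applied at 0.3 µg/mL; score merges spot fluorescence near 667 nm with signal-to-noise over triplicate slides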
[8] = system: Sam68 (KHDRBS1); assay: Sam68 small-molecule binders, primary screen, biochemical, small-molecule microarray, 635 nm fluorescence (AID 1125); conditions: small-molecule microarray binding, higher = more signal;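 also: score merges 667 nm channel intensity with signal to noise over triplicate slides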
[9] = system: Chordin-like protein 2 (CHRDL2); assay: CHRDL2 small-molecule binders, primary screen, biochemical, small-molecule microarray, 635 nm fluorescence (AID 1126); conditions: small-molecule microarray binding, fluorescence 635 nm; higher = more signal;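 also: printed compound slides probed with Chrdl2 protein at 4 µg/mL for 1 h at 4 C; score merges 667 nm emission intensity with signal to noise over three replicate slides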
[10] = target: Concanavalin-A (Canavalia ensiformis) (UniProt P02866); assay: ConA small-molecule binders, primary screen, artefact control for SMM control protein annotation, biochemical, small-molecule microarray, Alexa647 label, 635 nm (AID 1127); conditions: ConA-A647 binding fluorescence, higher = more signal;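 also: z combines 667 nm emission intensity with signal-to-noise across three replicate slides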
Chain of Concanavalin-A (Canavalia ensiformis) (P02866 whole entry, looked up): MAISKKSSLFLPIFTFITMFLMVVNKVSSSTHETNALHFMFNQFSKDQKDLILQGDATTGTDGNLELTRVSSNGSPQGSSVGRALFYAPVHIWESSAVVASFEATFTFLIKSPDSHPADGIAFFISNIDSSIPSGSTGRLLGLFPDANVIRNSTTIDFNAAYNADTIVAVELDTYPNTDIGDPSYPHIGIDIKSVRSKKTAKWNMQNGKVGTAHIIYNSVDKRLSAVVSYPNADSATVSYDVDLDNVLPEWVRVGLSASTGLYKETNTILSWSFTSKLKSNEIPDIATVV

[11] = anti-His antibody binders, primary screen, artefact control for SMM control protein annotation, biochemical, small-molecule microarray, 635 nm fluorescence (AID 1128); conditions: anti-His Alexa647 antibody binding, higher = more signal;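 also: score merges feature fluorescence with signal-to-noise for each printed compound spot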
[12] = system: Human papillomavirus type 1a E7 protein (residues 1-88); assay: HPV1a E7 small-molecule binders, primary screen, biochemical, small-molecule microarray, residues 1-88, 635 nm (AID 1129); conditions: small-molecule microarray binding, fluorescence 635 nm; higher = more signal
[13] = target: Focal adhesion kinase 1 (Homo sapiens) (UniProt Q05397); assay: small-molecule microarray binders of FAK, primary screen, biochemical, 635/667 nm fluorescence, BSA, DTT (AID 1130); conditions: PTK2 binding, 635 nm fluorescence, higher = more signal;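 also: composite of spot emission at 667 nm and signal to noise over triplicate slides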
Chain of Focal adhesion kinase 1 (Homo sapiens) (Q05397 whole entry, looked up): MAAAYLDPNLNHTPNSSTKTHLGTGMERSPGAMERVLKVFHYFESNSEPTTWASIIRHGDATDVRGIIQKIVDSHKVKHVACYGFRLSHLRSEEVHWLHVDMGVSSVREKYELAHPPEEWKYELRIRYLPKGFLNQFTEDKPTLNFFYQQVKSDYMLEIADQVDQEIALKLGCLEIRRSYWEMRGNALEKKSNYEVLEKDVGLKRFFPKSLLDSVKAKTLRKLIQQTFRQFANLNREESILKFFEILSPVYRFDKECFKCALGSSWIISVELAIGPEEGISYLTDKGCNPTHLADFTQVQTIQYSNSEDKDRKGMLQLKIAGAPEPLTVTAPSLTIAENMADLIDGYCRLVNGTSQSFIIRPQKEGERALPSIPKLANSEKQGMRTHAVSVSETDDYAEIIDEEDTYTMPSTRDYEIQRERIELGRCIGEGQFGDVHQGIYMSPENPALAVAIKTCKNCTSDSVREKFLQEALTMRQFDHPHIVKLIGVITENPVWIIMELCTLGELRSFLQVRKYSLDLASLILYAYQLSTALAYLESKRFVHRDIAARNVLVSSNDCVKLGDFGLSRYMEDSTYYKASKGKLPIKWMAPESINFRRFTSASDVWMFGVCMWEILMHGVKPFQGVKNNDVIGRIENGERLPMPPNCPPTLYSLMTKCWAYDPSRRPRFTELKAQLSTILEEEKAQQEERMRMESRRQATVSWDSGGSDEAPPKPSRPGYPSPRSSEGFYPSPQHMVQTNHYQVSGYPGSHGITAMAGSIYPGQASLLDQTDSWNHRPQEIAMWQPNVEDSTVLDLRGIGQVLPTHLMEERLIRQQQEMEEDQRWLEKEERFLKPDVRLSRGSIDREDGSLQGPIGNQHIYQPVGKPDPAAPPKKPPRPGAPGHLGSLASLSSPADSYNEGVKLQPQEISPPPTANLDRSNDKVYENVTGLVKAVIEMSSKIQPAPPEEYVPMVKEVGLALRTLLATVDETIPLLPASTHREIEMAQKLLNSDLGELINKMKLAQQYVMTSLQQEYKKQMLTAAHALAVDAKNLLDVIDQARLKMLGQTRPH

[14] = system: Fibrinogen (Alexa647-labelled); assay: fibrinogen binders on compound microarrays, profiling panel, artefact control for SMM control-protein annotation, biochemical, small-molecule microarray, 635/667 nm fluorescence (AID 1131); conditions: fibrinogen-A647 binding fluorescence, higher = more signal;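 also: z-score merges 667 nm fluorescence with per-spot signal-to-noise over triplicate slides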
[15] = target: Follistatin (Homo sapiens) (UniProt P19883); assay: follistatin binders on small-molecule microarrays, primary screen, biochemical, small-molecule microarray, 635/667 nm fluorescence (AID 1132); conditions: FST binding, 635 nm fluorescence, higher = more signal
Chain of Follistatin (Homo sapiens) (P19883 whole entry, looked up): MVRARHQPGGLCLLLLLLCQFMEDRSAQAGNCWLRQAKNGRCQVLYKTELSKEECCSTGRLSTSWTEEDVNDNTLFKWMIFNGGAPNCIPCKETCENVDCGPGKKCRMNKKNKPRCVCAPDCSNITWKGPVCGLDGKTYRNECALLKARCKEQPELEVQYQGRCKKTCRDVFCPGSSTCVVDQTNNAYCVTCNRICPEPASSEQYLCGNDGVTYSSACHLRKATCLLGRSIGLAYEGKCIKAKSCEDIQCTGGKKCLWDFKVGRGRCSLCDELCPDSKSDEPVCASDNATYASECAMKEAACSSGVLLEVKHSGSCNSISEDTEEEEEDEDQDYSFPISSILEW

[16] = target: Fibroblast growth factor 2 (Homo sapiens) (UniProt P09038); assay: FGF2 binders on small-molecule microarrays, primary screen, biochemical, small-molecule microarray, 635/667 nm fluorescence (AID 1133); conditions: small-molecule microarray binding, FGF2, fluorescence 635/667; higher = more signal
Chain of Fibroblast growth factor 2 (Homo sapiens) (P09038 whole entry, looked up): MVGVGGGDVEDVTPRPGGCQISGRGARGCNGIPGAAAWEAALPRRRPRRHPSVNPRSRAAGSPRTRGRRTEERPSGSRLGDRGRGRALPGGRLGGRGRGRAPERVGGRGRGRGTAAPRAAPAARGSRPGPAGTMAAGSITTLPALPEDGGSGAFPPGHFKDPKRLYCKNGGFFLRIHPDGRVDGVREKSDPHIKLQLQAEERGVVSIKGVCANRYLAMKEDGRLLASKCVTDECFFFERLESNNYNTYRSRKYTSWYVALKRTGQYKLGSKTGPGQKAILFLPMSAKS

[17] = mitochondrial membrane potential change in A549 cells, profiling panel, cell-based, JC-1 fluorescence, basal, 24 h, 100 nL (AID 1138); conditions: higher = more signal;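 also: A549 lung adenocarcinoma cells under basal conditions with no added stimulus; test concentration not given here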
[18] = system: Lefty1; assay: Lefty1 binders on small-molecule microarrays, primary screen, biochemical, small-molecule microarray, 635/667 nm fluorescence (AID 1139); conditions: small-molecule microarray binding, fluorescence 635/667; higher = more signal
[19] = system: wheat germ agglutinin (Triticum aestivum), Alexa647-labelled; assay: wheat germ agglutinin binders on compound microarrays, profiling panel, artefact control for SMM control-protein annotation, biochemical, small-molecule microarray, 635/667 nm fluorescence (AID 1140); conditions: WGA-A647 binding, 635 nm fluorescence, higher = more signal;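 also: score merges 667 nm feature emission with signal to noise over triplicate slides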
[20] = target: Luciferin 4-monooxygenase (Photinus pyralis) (UniProt P08659); assay: firefly luciferase enzyme inhibitors, primary screen, biochemical, luminescence, purified enzyme, 2006 set (AID 1141); conditions: SteadyGlo luminescence, 30 min, higher = more signal, called active from +8 up or from −8 down;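 also: cell-free assay with purified firefly luciferase at 100 ng per well in PBS; test concentration not given here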
Chain of Luciferin 4-monooxygenase (Photinus pyralis) (P08659 whole entry, looked up): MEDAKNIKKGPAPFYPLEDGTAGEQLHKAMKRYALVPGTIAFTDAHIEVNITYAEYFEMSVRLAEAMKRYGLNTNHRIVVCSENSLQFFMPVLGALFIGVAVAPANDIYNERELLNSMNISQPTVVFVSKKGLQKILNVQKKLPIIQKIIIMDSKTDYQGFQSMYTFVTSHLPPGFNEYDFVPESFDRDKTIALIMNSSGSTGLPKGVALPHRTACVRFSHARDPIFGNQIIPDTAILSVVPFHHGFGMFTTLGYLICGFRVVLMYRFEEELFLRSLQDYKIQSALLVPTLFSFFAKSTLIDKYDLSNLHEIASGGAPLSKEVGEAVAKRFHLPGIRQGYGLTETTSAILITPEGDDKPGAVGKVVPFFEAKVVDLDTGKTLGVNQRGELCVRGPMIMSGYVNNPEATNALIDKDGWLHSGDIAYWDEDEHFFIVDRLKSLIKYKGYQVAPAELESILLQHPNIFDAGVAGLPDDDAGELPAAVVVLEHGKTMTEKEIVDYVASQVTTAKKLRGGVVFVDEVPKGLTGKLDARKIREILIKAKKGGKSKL

SMILES	composite z-score [1]	composite Z-score [2]	composite z-score [3]	composite z-score [4]	composite z-score [5]	composite z-score [6]	composite z-score [7]	composite z-score [8]	composite z-score [9]	composite z-score [10]	composite z-score [11]	composite z-score [12]	composite z-score [13]	composite z-score [14]	composite z-score [15]	composite z-score [16]	z-score [17]	composite z-score [18]	composite z-score [19]	z-score [20]
COC(=O)[C@@]1(Cc2ccccc2)[C@H]2c3cc(C(=O)N4CCCC4)n(Cc4ccc(OC(F)(F)F)cc4)c3C[C@H]2CN1C(=O)c1ccccc1	0.963	-0.56 (inactive)	0.772	0.509	0.461	2.44	0.498	1.31	-0.488	1.16	1.52	1.24	0.653	0.892	0.575	-0.65	0.989	-0.577	1.16	1 (inactive)
COCCOC(=O)N1C(=O)[C@@]2(c3cc(C#CCNC(N)=O)ccc31)[C@H](c1ccc(OCCO)cc1)N1[C@H](c3ccccc3)[C@H](c3ccccc3)OC(=O)[C@H]1[C@@H]2C(=O)N1CCN(c2ncccn2)CC1	0.358	0.764 (inactive)	0.31	0.09	0.2	0.887	0.558	1.29	0.908	1.11	0.122	1.09	1.58	0.72	1.41	1.24	-1.57	0.411	0.447	-1.23 (inactive)
C=C(/C(=C/C[C@@H](OC(C)=O)c1ccccc1OCCO)c1cnc2ccccc2c1)C(C)C	0.23	1.17 (inactive)	-0.0784	-0.0859	0.571	0.503	-0.0618	0.778	0.474	0.871	0.119	-0.198	0.0328	-0.571	1.17	1.48	-0.111	1.58	1.05	-0.557 (inactive)
C=CCNC(=O)[C@@H]1[C@H]2C(=O)O[C@H](c3ccccc3)[C@H](c3ccccc3)N2[C@H](c2ccc(O)cc2)[C@@]12C(=O)Nc1ccc(C#CCCO)cc12	0.803	-0.588 (inactive)	-0.186	-0.149	0.761	1.55	0.71	0.277	-1.31	0.0196	0.111	-0.756	1.33	-1.22	-0.773	-0.53	-0.0797	-0.836	1.24	1.05 (inactive)
CO[C@H]1O[C@H](CO)[C@@H](OC(=O)Nc2ccc(C(F)(F)F)cc2)[C@H](OC(=O)Nc2ccccc2)[C@H]1OC(=O)Nc1ccccc1	0.868	-0.465 (inactive)	0.248	0.0083	0.565	2.68	0.494	1.3	-0.42	1.21	2.65	1.25	1.15	0.737	1.29	0.805	-1.89	0.88	1.33	-0.579 (inactive)
COCC(=C=CC[C@@H](O)c1ccccc1OCCO)C[C@@H](O)c1ccccn1	-0.203	-0.422 (inactive)	-0.0043	-0.117	0.777	1.28	0.583	0.86	-0.0696	0.742	-0.415	0.845	0.287	-0.853	0.968	0.466	-0.00359	0.913	0.293	-0.578 (inactive)
CC(C)C[C@@H]1NC(=O)[C@@H]2C[C@H](C(=O)NCCCC[N+](C)(C)C)[C@H](c3cccc(OCCO)c3)N2C1=O	-1.59	0.0578 (inactive)	0.116	-0.0999	0.479	0.432	0.255	0.82	1.44	0.496	2.63	0.235	-0.584	-0.173	1.45	1.38	-0.69	1.47	-0.445	-0.45 (inactive)
COc1ccc([Si](C)(C)[C@H]2[C@H](CCO)O[C@@]3(C(=O)N(Cc4cccc(N5CCOC5=O)c4)c4ccccc43)[C@@H]2C)cc1	0.688	0.207 (inactive)	0.0203	-0.0942	0.281	1.04	-0.15	0.996	-0.0894	1.1	0.56	1.13	0.413	0.708	0.433	0.203	0.00631	0.729	0.63	-0.0833 (inactive)
CC(C)NC(=O)[C@@]1(Cc2ccccc2I)c2ccccc2C(=O)N(Cc2ccccc2C(F)(F)F)[C@H]1c1ccc(CO)cc1	0.263	0.0307 (inactive)	0.059	0.0509	0.71	1.47	0.896	0.63	0.107	0.548	0.992	0.906	0.601	0.75	0.464	0.125	1.29	0.266	1.15	-0.793 (inactive)
[N-]=[N+]=Nc1ccccc1C[C@]1(C(=O)NCCN2CCOCC2)N=C(c2ccc(OCCCO)cc2)O[C@H]1c1ccccc1N=[N+]=[N-]	0.892	0.241 (inactive)	0.505	0.141	0.584	2.84	0.505	1.29	0.415	1.15	1.55	1.24	-0.0277	0.94	1.39	1.65	2.42	0.499	0.687	-5.36 (inactive)
O=C1O[C@@H](c2ccccc2)[C@@H](c2ccccc2)N2[C@@H](c3ccc(O)cc3)[C@]3(C(=O)Nc4ccc(C#CC5(O)CCCCCC5)cc43)[C@@H](C(=O)N3CCN(c4ncccn4)CC3)[C@H]12	0.77	0.95 (inactive)	-0.0558	-0.123	0.604	1.87	0.333	1.31	-0.106	1.13	1.69	1.22	0.56	0.925	0.642	0.385	-0.243	0.441	0.601	1.04 (inactive)
CC(C)CNC(=O)[C@@]1(c2ccc([N+](=O)[O-])cc2)CC(=O)N(C(C)C)[C@@H]1c1ccc(CO)cc1	0.1	1 (inactive)	-0.273	-0.161	0.735	1.59	0.664	0.3	-2.39	0.0801	0.217	-0.467	-0.362	-1.2	0.272	-1.25	-0.0836	-0.455	0.486	1.18 (inactive)
O=C1O[C@H](c2ccccc2)[C@H](c2ccccc2)N2[C@H]1[C@@H](C(=O)N1CCN(c3ncccn3)CC1)[C@]1(C(=O)Nc3ccc(C#CCCO)cc31)[C@H]2c1ccccc1OCCO	0.759	-0.215 (inactive)	-0.0918	-0.0533	0.556	2.03	1.38	1.3	0.231	1.11	1.55	1.2	0.358	0.869	0.618	1.29	0.91	0.151	1.02	-0.682 (inactive)
O=C1N(CCS(=O)(=O)c2ccccc2)Cc2ccccc2C[C@@]12COC(c1ccc(OCCCO)cc1)=N2	-0.0401	0.319 (inactive)	0.384	-0.0651	0.585	2.55	0.203	1.32	0.825	1.17	2.25	1.26	1.04	0.841	1.4	0.962	0.367	0.619	1.15	-0.966 (inactive)
COc1cccc(C)c1NC(=O)O[C@H]1[C@H](OC(=O)Nc2ccccc2)[C@H](OC(=O)Nc2ccccc2)[C@@H](OC)O[C@@H]1CO	0.958	-0.922 (inactive)	-0.0647	0.0564	0.54	2.48	0.25	1.34	-1.05	1.17	1.44	1.26	1.01	0.442	0.615	-0.21	0.138	-0.337	0.861	-0.852 (inactive)
COCCCNC(=O)[C@@]1(Cc2ccccc2I)c2ccccc2C(=O)N(Cc2ccccc2Cl)[C@H]1c1ccc(CO)cc1	0.681	0.432 (inactive)	-0.0492	-0.139	0.344	0.184	0.438	0.902	-0.105	0.752	1.25	0.494	0.692	0.912	0.583	-0.125	0.723	0.246	0.897	1.29 (inactive)
COC(=O)[C@@]1(Cc2ccccc2)[C@H]2c3cc(C(=O)N4CCCC4)n(Cc4ccccc4)c3C[C@H]2CN1C(=O)c1ccccc1	0.76	0.689 (inactive)	0.591	0.302	0.637	2.36	-0.0361	0.5	-0.883	0.914	0.673	1.24	0.756	0.524	0.841	-0.407	0.339	0.272	0.893	0.886 (inactive)
C=C(/C(=C/C[C@@H](OC(=O)c1ccncc1)c1cccc(OCCO)c1)c1cc(C(=O)OC)ccc1OC)C(C)C	0.482	0.25 (inactive)	0.19	-0.0207	0.597	1.23	0.763	1.21	0.859	0.996	1.01	1.13	-0.165	0.366	0.525	1.43	4.89	0.879	0.487	-1.88 (inactive)
CN(C)C(=O)[C@@]1(CCS(=O)(=O)c2ccccc2)N=C(c2ccc(OCCCO)cc2)O[C@H]1c1ccccc1CN=[N+]=[N-]	0.9	0.24 (inactive)	0.167	-0.0478	0.553	2.45	0.527	1.3	0.205	1.08	1.78	1.25	0.642	1.06	0.871	0.513	-0.0571	0.49	0.915	0.628 (inactive)
